From PubChem BioAssay (Tox21)
Results filed as inconclusive are left out. A call without a number means that no potency is given here. A number with no mark means an inactive call. Activity calls are given as the source filed them. Calls follow the shape of the dose curve; as a rule, active = well fitted cell-killing curve with a large enough effect in the repeat runs; inconclusive = weak or mixed curves; inactive = no such curve, though single readings can be large or run the other way.

test: qHTS assay to identify small molecule antagonists of the peroxisome proliferator-activated receptor delta (PPARd) signaling pathway - cell viability counter screen (AID 743213); settings: PPARd-bla HEK293H viability, CellTiter-Glo luminescence, 17 h; series mostly up to 62 µM; also: nearly all actives have a fitted effect of over 50% in size
From the text: U.S. Tox21 Program National Center for Advancing Translational Sciences [NCATS] NIH Chemical Genomics Center [NCGC] U.S. Environmental Protection Agency [EPA] National Institutes of Environmental Health Sciences [NIEHS] National Toxicology Program [NTP] U.S. Food and Drug Administration [FDA] Tox21 Assay Overview: The peroxisome proliferator-activated receptors (PPARs) are lipid-activated transcription factors of the nuclear receptor superfamily with three distinct subtypes namely PPAR alpha, PPAR delta (PPARd) and PPAR gamma. All these subtypes heterodimerizes with Retinoid X receptor (RXR) and have different physiological functions. […] To identify the compounds that inhibit PPAR-delta signaling, GeneBLAzer PPAR delta UAS-bla HEK293H cell line (Invitrogen, Carlsbad, CA, USA) containing a beta-lactamase reporter gene under the control of an Upstream Activator Sequence (UAS) was used to screen the Tox21 compound library. The cytotoxicity of the Tox21 compound library against the PPARd-bla cell line was tested in parallel by measuring the cell viability using CellTiter-Glo assay (Promega, Madison, WI) in the same wells.
Tox21 Assay Protocol Summary: PPARd-bla cells were dispensed at 3000 cells/5uL/well in 1536-well black wall/clear bottom plates using a Multidrop Combi (Thermo Fisher Scientific, Waltham, MA) dispenser. After the assay plates were incubated at 37 C and 5% CO2 for 5 h, 23 nL of compounds dissolved in DMSO, positive controls or DMSO only was transferred to the assay plate by a Pintool station (Kalypsys, San Diego, CA), followed by addition of 1ul L165041 (300 nM, final concentration in the wells). The assay plates were incubated at 37 C for 17 h, and then 1 uL of LiveBLAzerTM B/G FRET substrate was added using a Bioraptr Flying Reagent Dispenser (FRD) workstation (Beckman Coulter, Indianapolis, IN, USA). The assay plates were incubated at room temperature for 2 h and fluorescence intensity was measured by an Envision plate reader (PerkinElmer, Shelton, CT). For cell viability readout that measures cytotoxicity, 3 ul/well of CellTiter-Glo reagent was added into the assay plates using a Bioraptr FRD. After 30 min incubation at room temperature, the luminescence intensity in the plates was measured using a ViewLux plate reader (PerkinElmer).

SMILES	Potency	viability change, negative = cytotoxic
O=c1n(CCCN2CCN(c3cccc(Cl)c3)CC2)nc2ccccn12	inactive	–
CN1Cc2c(N)cccc2C(c2ccccc2)C1 (stereo not given)	inactive	–
CCCCCCCCO	inactive	–
CC(C)=CCC/C(C)=C/C=O	inactive	–
OC[C@H]1O[C@@H](Oc2ccc(O)cc2)[C@H](O)[C@@H](O)[C@@H]1O	inactive	–
COc1ccc([C@@H]2CC(=O)c3c(O)cc(O[C@@H]4O[C@H](CO[C@@H]5O[C@@H](C)[C@H](O)[C@@H](O)[C@H]5O)[C@@H](O)[C@H](O)[C@H]4O)cc3O2)cc1OC	inactive	–
COc1ccc(N)c(OC)c1	inactive	–
CC(=O)OC[C@H]1O[C@@](COC(C)=O)(O[C@H]2O[C@H](COC(C)=O)[C@@H](OC(C)=O)[C@H](OC(C)=O)[C@H]2OC(C)=O)[C@@H](OC(C)=O)[C@@H]1OC(C)=O	inactive	–
N[C@@H](Cc1cc(I)c(Oc2ccc(O)c(I)c2)c(I)c1)C(=O)O	inactive	–
CCc1cccc(CC)c1N	inactive	–
CC/C=C(\C(=O)N[C@@H]1C(=O)N2C(C(=O)OCOC(=O)C(C)(C)C)=C(COC(N)=O)CS[C@H]12)c1csc(N)n1	inactive	–
Cc1ccncc1	inactive	–
O=C(O)Cc1c[nH]c2ccccc12	inactive	–
CCCCCCCCCCCC(=O)N(C)CC(=O)O	–	-8.19% [at 6.26 µM]
CC(COCC(C)OC(=O)c1ccccc1)OC(=O)c1ccccc1 (stereo not given)	inactive	–
C[Si](C)(C)N[Si](C)(C)C	inactive	–
O=C1C(N(CO)C(=O)NCO)N(CO)C(=O)N1CO (stereo not given)	inactive	–
Nc1cccc(N)n1	inactive	–
C[n+]1ccn(CCO)c1	inactive	–
CC(=O)OCc1ccc2c(c1)OCO2	inactive	–

SMILES	Potency	viability change, negative = cytotoxic
O=Cc1ccc(CO)o1	inactive	–
Cc1ncc(CO)c(CO)c1O	inactive	–
CCCCCCCCC(=O)O	inactive	–
C=C(C)CC(C)(C)C	inactive	–
COc1ccccc1[N+](=O)[O-]	inactive	–
NC(=O)c1ncn([C@@H]2O[C@H](CO)[C@@H](O)[C@H]2O)n1	inactive	–
COC(=O)OC	inactive	–
CC(=O)OC/C=C(\C)CCC=C(C)C	inactive	–
Cc1cc(CC(=O)O)n(C)c1C(=O)c1ccc(Cl)cc1	inactive	–
C=C1C[C@]23C[C@@]1(O)CC[C@H]2[C@@]12C=C[C@H](O)[C@@](C)(C(=O)O1)[C@H]2[C@@H]3C(=O)O	inactive	–
COC(=O)/C=C\C(=O)OC	inactive	–
NC(=O)NC(N)=O	inactive	–
CCN(CC)CCNC(=O)c1ccc(N)cc1	inactive	–
CC1(C)C(=O)N(Cl)C(=O)N1Cl	inactive	–
Cc1cc(C)c(O)c(C)c1	inactive	–
CO[Si](CCCNCCN)(OC)OC	inactive	–
CCCCCCCCCCCCCC(=O)O	inactive	–
CCCCCCC(=O)O	inactive	–
Cc1ccccc1Cl	inactive	–
O=C1O[C@H]([C@H](O)CO)C(O)=C1O	inactive	–
